“And” between values parts separate entries of the source, which are not always exact repeats. Identical values can stand only once. About 83,000 compounds went through this panel and 20% of them were active in at least one assay; those are over-represented in the sample as a whole.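 Results are percent growth after 48 hours of single-concentration exposure. 100 means growth as in untreated cells, lower positive values show inhibition; negative values down to -100 show cell death.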 The source made the active and inactive calls. Rule for the calls: active = growth percent below 10; inactive = the rest. Starred links: 1 amine or outer side, 2 acyl side, 3 side chain; linkers in the order of their positions; H or OH if unused. Positions of bridges follow the written chain, without caps; N, C: chain ends. Non-standard residues stand in square brackets, D forms with d. Residues, ends and D or L forms follow the SMILES beside them. Chains are numbered I, II in the order given. Actinocin(9to1) = Cc1c2oc3c(C)ccc(C(=O)[*:1])c3nc-2c(C(=O)[*:2])c(N)c1=O; aThr = C[C@H](O)[C@H](N)C(=O)O; NMeV = CN[C@H](C(=O)O)C(C)C; Sar = CNCC(=O)O
The compounds below were run on SF-295 CNS (assay: NCI-60 one-dose screen, 48 h (100 = growth as untreated, 0 = no growth, -100 = all killed)). Details: 10 µM.

SMILES | growth
CN(C)CCC(=O)c1c[nH]c2ccccc12 | 99.7% (inactive)
N#C/C(=C1C=C/C(=N\O)C(Cl)=C\1)c1ccccc1 | -32.2% (active)
S=c1[nH]nc(Cc2ccccc2)c(=S)[nH]1 | 99.8% (inactive)
Cc1cnc(/C=N\NC(N)=S)c2cccc(N)c12 | -29.9% (active)
CCCCCCCCCCCCCCCCCN | 99.1% (inactive)
Cc1cc(NCCCN(C)C)c2ccc3c(ccc4c(NCCCN(C)C)cc(C)nc43)c2n1 | -76.2% (active)
COc1cc(C(C)(C)C)cc(OC)c1C(O)(c1c(OC)cc(C(C)(C)C)cc1OC)c1c(OC)cc(C(C)(C)C)cc1OC | -78.9% (active)
O=c1[nH]cc(F)c(=O)[nH]1 | 77% (inactive) and 100% (inactive)
Nc1ccc2cc(Br)c3ccccc3c2c1 | 21% (inactive)
BrC/C=C/C[P+](c1ccccc1)(c1ccccc1)c1ccccc1 | 38.2% (inactive)
O=C(/C(=C/c1ccccc1)CBr)c1ccccc1 | 95.1% (inactive)
Cc1c2oc3c(C)ccc(C(=O)N[C@@H]4C(=O)N[C@H](C(C)C)C(=O)N5CCC[C@H]5C(=O)N(C)CC(=O)N(C)[C@@H](C(C)C)C(=O)O[C@H]4C)c3nc-2c(C(=O)N[C@@H]2C(=O)N[C@H](C(C)C)C(=O)N3CCC[C@H]3C(=O)N(C)CC(=O)N(C)[C@@H](C(C)C)C(=O)O[C@H]2C)c(N)c1=O (I: [aThr][dV]P[Sar][NMeV] / II: [aThr][dV]P[Sar][NMeV]; ester I:1-I:C, II:1-II:C; linker I:N-II:N via Actinocin(9to1)) | -8.12% (active)
CSc1ccc2c(c1)C(N1CCN(C)CC1)Cc1ccccc1S2 (stereo not given) | 44.1% (inactive)
CN1CCN(c2ccc3nc(-c4ccc5nc(-c6ccc(O)cc6)[nH]c5c4)[nH]c3c2)CC1 | 96.3% (inactive)

What follows are compounds tested on SF-539 CNS in the same assay as above. Details: 10 µM.

SMILES | growth
CN(C)CCC(=O)c1c[nH]c2ccccc12 | 103% (inactive)
N#C/C(=C1C=C/C(=N\O)C(Cl)=C\1)c1ccccc1 | 2.46% (active)
S=c1[nH]nc(Cc2ccccc2)c(=S)[nH]1 | 102% (inactive)
Cc1cnc(/C=N\NC(N)=S)c2cccc(N)c12 | -47.9% (active)
CCCCCCCCCCCCCCCCCN | 94.2% (inactive)
Cc1cc(NCCCN(C)C)c2ccc3c(ccc4c(NCCCN(C)C)cc(C)nc43)c2n1 | -96% (active)
O=c1[nH]cc(F)c(=O)[nH]1 | -0.0094% (active) and -4.58% (active)
Nc1ccc2cc(Br)c3ccccc3c2c1 | 47.9% (inactive)
BrC/C=C/C[P+](c1ccccc1)(c1ccccc1)c1ccccc1 | 10% (inactive)
O=C(/C(=C/c1ccccc1)CBr)c1ccccc1 | 82.7% (inactive)
Cc1c2oc3c(C)ccc(C(=O)N[C@@H]4C(=O)N[C@H](C(C)C)C(=O)N5CCC[C@H]5C(=O)N(C)CC(=O)N(C)[C@@H](C(C)C)C(=O)O[C@H]4C)c3nc-2c(C(=O)N[C@@H]2C(=O)N[C@H](C(C)C)C(=O)N3CCC[C@H]3C(=O)N(C)CC(=O)N(C)[C@@H](C(C)C)C(=O)O[C@H]2C)c(N)c1=O (I: [aThr][dV]P[Sar][NMeV] / II: [aThr][dV]P[Sar][NMeV]; ester I:1-I:C, II:1-II:C; linker I:N-II:N via Actinocin(9to1)) | -54.7% (active)
CSc1ccc2c(c1)C(N1CCN(C)CC1)Cc1ccccc1S2 (stereo not given) | 60.1% (inactive)
CN1CCN(c2ccc3nc(-c4ccc5nc(-c6ccc(O)cc6)[nH]c5c4)[nH]c3c2)CC1 | 77% (inactive)

The compounds below were run on UACC-257 melanoma in the same assay as above. Details: 10 µM.

SMILES | growth
CN(C)CCC(=O)c1c[nH]c2ccccc12 | 115% (inactive)
S=c1[nH]nc(Cc2ccccc2)c(=S)[nH]1 | 102% (inactive)
Cc1cnc(/C=N\NC(N)=S)c2cccc(N)c12 | -30.6% (active)
CCCCCCCCCCCCCCCCCN | 99.2% (inactive)
Cc1cc(NCCCN(C)C)c2ccc3c(ccc4c(NCCCN(C)C)cc(C)nc43)c2n1 | -51.6% (active)
COc1cc(C(C)(C)C)cc(OC)c1C(O)(c1c(OC)cc(C(C)(C)C)cc1OC)c1c(OC)cc(C(C)(C)C)cc1OC | -46.1% (active)
O=c1[nH]cc(F)c(=O)[nH]1 | 73.1% (inactive) and 22.6% (inactive)
Nc1ccc2cc(Br)c3ccccc3c2c1 | 90.1% (inactive)
BrC/C=C/C[P+](c1ccccc1)(c1ccccc1)c1ccccc1 | 47.9% (inactive)
O=C(/C(=C/c1ccccc1)CBr)c1ccccc1 | 73.9% (inactive)
Cc1c2oc3c(C)ccc(C(=O)N[C@@H]4C(=O)N[C@H](C(C)C)C(=O)N5CCC[C@H]5C(=O)N(C)CC(=O)N(C)[C@@H](C(C)C)C(=O)O[C@H]4C)c3nc-2c(C(=O)N[C@@H]2C(=O)N[C@H](C(C)C)C(=O)N3CCC[C@H]3C(=O)N(C)CC(=O)N(C)[C@@H](C(C)C)C(=O)O[C@H]2C)c(N)c1=O (I: [aThr][dV]P[Sar][NMeV] / II: [aThr][dV]P[Sar][NMeV]; ester I:1-I:C, II:1-II:C; linker I:N-II:N via Actinocin(9to1)) | -29.8% (active)
CSc1ccc2c(c1)C(N1CCN(C)CC1)Cc1ccccc1S2 (stereo not given) | -61.6% (active)
CN1CCN(c2ccc3nc(-c4ccc5nc(-c6ccc(O)cc6)[nH]c5c4)[nH]c3c2)CC1 | 113% (inactive)

Source: PubChem BioAssay (NCI)
